According to PubChem BioAssay:
The source made the active and inactive calls. Unless noted, no rule for the calls is given here.

Legend:
[1] = liver-stage malaria parasite load reduction – cell-based, known kinase inhibitor set, luminescence, hepatoma host viability (AID 624392); details: Plasmodium liver stage in hepatoma cells, luciferase luminescence, concentration not given here; liver cell % of control: measured here: host liver cell viability; parasite % of control: stronger effect = lower value;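 also: infected cells incubated roughly two days before readout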
[2] = altered dexamethasone sensitivity, NF-kB reporter, cell-based, luciferase, IL-1B stimulus (AID 624486); details: IL-1B + dexamethasone, luminescence; percent of negative control (+Dex): actives lie on both sides, concentration not given here; z-score: measured here: IL-1B alone, no Dex;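 as to percent of negative control (+Dex): 100% = mean signal of vehicle control wells on the plate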
[3] = C. elegans survival during P. aeruginosa infection – whole organism (AID 651566);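 also: tested at 14 µM; sign flipped so higher z means a lower ratio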; details: C. elegans killed by P. aeruginosa, survival ratio
[4] = pro-inflammatory signaling induction in mouse macrophages – cell-based, murine, luminescence (AID 652131); details: murine macrophage pro-inflammatory reporter, stronger effect = higher value
[5] = biological target: Cellular tumor antigen p53 (Homo sapiens) (UniProt P04637); assay: GFP-p53 level modulators in HPV16+ cells – imaging, known kinase inhibitor set, EGFP/DsRed ratio (AID 1053116); details: GFP-p53 stability, stronger effect = higher value; EGFP object count: measured here: GFP-p53 positive objects count;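 also: cells exposed to compounds for 24 h at 37 °C before reading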
Chain of Cellular tumor antigen p53 (Homo sapiens) (P04637 whole entry, looked up): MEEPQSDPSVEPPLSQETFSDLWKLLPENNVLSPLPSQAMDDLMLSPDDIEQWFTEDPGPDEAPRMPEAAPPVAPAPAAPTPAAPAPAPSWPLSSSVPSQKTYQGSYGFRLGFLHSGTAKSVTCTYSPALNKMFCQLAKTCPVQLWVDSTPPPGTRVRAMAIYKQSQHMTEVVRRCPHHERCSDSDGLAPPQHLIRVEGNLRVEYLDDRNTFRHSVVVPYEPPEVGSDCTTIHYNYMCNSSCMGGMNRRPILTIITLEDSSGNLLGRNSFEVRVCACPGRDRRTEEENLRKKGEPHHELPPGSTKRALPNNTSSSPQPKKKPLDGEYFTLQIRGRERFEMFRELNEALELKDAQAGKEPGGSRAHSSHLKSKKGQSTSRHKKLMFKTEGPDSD

[6] = inducers of IRF3 signaling, differentiated THP-1 – cell-based, PMA-stimulated THP-1, luminescence (AID 1053176); details: PMA-differentiated THP-1, IRF3 reporter luminescence; stronger effect = higher value
[7] = MELAS cybrid and Rieske KO viability enhancers – cell-based, MELAS cybrids, Rieske KO mouse fibroblasts, CellTiter-Glo, primary screen (AID 1508586;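 active = mean z-score across replicates of 1.96 or higher in either the MELAS or the Rieske mutant cell line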;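 also: z relative to plate mean and SD of compound and empty wells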); details: low glucose
[8] = MELAS cybrid survival, CellTiter-Glo 48 h, stronger effect = higher value
[9] = Rieske KO mouse fibroblast survival, CellTiter-Glo 72 h

Structure (SMILES) | liver cell % of control [1] | parasite % of control [1] | percent of negative control (+Dex) [2] | z-score [2] | z-score [3] | z-score [4] | EGFP object count [5] | EGFP/DsRed ratio [5] | fraction signal [6] | z-score [7, 8] | z-score [7, 9]
O=C(O[C@H]1CN[C@H](C#Cc2cc3ncnc(Nc4ccc(Cc5ccccc5)cc4)c3s2)C1)N1CCOCC1 | 106% | 85.4% (inactive) | 88% (inactive) | -1.34 | -0.335 (inactive) | 0.302 (inactive) | 5.5 | 0.104 (inactive) | -0.006 (inactive) | -0.24 (inactive) | -0.218
CC(C)c1ccc(-c2cc(C3CNNC3c3ccccn3)ccn2)cc1 (configuration not stated) | 100% | 117% (inactive) | 95.5% (inactive) | 0.855 | 0.505 (inactive) | 0.704 (inactive) | 2 | 0.021 (inactive) | -0.0085 (inactive) | 0.0399 (inactive) | -0.129
O=C(O[C@H]1CN[C@H](C#Cc2cc3ncnc(Nc4ccc5c(ccn5Cc5cc(F)ccc5F)c4)c3s2)C1)N1CCOCC1 | 93.4% | 75.1% (inactive) | 62% (inactive) | -2.06 | 0.505 (inactive) | 2.01 (inactive) | 3 | 0.0606 (inactive) | -0.0085 (inactive) | -0.816 (inactive) | -0.0743
N#Cc1cccc(Nc2nccc(-c3cnn4ncccc34)n2)c1 | 128% | 19.1% (inactive) | 2% (active) | -9.25 | 0.415 (inactive) | -1.79 (inactive) | 1 | 0.00226 (inactive) | -0.013 (inactive) | 0.321 (inactive) | 1.44
O=C(Nc1n[nH]c2nc(-c3ccco3)c(Br)cc12)C1CC1 | 109% | 102% (inactive) | 95% (inactive) | 0.68 | -0.17 (inactive) | 0.441 (inactive) | 4 | 0.447 (inactive) | -0.002 (inactive) | -1.24 (inactive) | 0.037
COc1cc(Nc2ncc(-c3ccccc3)o2)cc(OC)c1 | 105% | 156% (inactive) | 158% (inactive) | 5.51 | -1.38 (inactive) | 1.77 (inactive) | 3.5 | 0.0542 (inactive) | 0.0025 (inactive) | 0.0476 (inactive) | -0.415
CCn1c(-c2nonc2N)nc2c(C#CC(C)(C)O)nc(CN3CCCC3)cc21 | 107% | 162% (inactive) | 85.5% (inactive) | -0.04 | -0.175 (inactive) | 0.541 (inactive) | 4 | 0.0701 (inactive) | 0.0045 (inactive) | -0.869 (inactive) | 0.697
